Screening data (PubChem BioAssay)
Many of the other results were omitted from the sample, so hits are more common in it than they were.
BL2 CD40 inh: inhibitors of CD40-induced NF-kB signaling, primary screen, BL2 cells, luciferase reporter, single point | CD40L-induced, 4 h | inhibition, % at 10 µM | 83,000 compounds, 0.94% hits;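 active = mean inhibition of at least 50% with a set share of replicates also reaching that level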;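 also: 0% = neutral control wells and 100% = IKK inhibitor VII at 50 µM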
* marks the source's active call; other numbers are inactive results; [ ] = dose if it differs, or a comment.

Screening COc1cccc(-c2ccc(C3[C@@H]4CN(S(=O)(=O)c5cccc(OC)c5)C[C@H]3N4)cc2)c1 (some centres undefined) returned BL2 CD40 inh -31.
`C[C@H]1CN(C)C(=O)Cc2ccccc2O[C@H]1CN(C)C(=O)OC(C)(C)C` gave BL2 CD40 inh 16.
CSc1ncc(Cl)c(C(=O)Nc2cccc3ccccc23)n1 was read as BL2 CD40 inh 2.
C[C@@H]1COCn2nncc2CC[C@H](Cc2cccc(Cl)c2)C(=O)N1 was read as BL2 CD40 inh -1[25 µM].
For CC(C)NC(=O)Nc1ccc2c(c1)C(=O)N(C)C[C@H](C)[C@H](CN(C)C(=O)OC(C)(C)C)O2 the results were BL2 CD40 inh 0.
For CC(=O)Nc1ccc2c(c1)C(=O)N(C)[C@@H]1CC[C@@H](CC(=O)Nc3cn(C)nc3C)O[C@H]1CO2 the results were BL2 CD40 inh 3.
`CN(C)c1ncnc(N(C)C)c1[N+](=O)[O-]` gave BL2 CD40 inh -1.
C/C=C/c1ccc2c(c1)O[C@@H](CN(C)C(=O)Nc1cccc(F)c1)[C@H](C)CN([C@H](C)CO)S2(=O)=O was read as BL2 CD40 inh -14[25 µM].
Screening O=C1c2sc3nc4ccccc4n3c2C(=O)N1c1ccccc1Cl returned BL2 CD40 inh 52*.
For CCCNC(=O)N1[C@@H](C#N)[C@@H](c2ccc(C3=CCCCC3)cc2)[C@@H]1CO the results were BL2 CD40 inh 22[25 µM].
For C[C@@H]1CN(C)C(=O)Cc2ccccc2O[C@@H]1CN(C)S(C)(=O)=O the results were BL2 CD40 inh 1.
`O=C(C[C@@H]1CC[C@H](NC(=O)Nc2ccc(C(F)(F)F)cc2)[C@@H](CO)O1)NCc1cccc(F)c1` gave BL2 CD40 inh 2[25 µM].
Screening Cc1ccc(NC(=O)CNC(=O)c2ccc(Oc3ccccc3)cc2)nc1 returned BL2 CD40 inh -20.
Screening CN(C)c1ccc(NC(=O)c2ccc3c(c2)nnn3C)cc1 returned BL2 CD40 inh -58.
For O=C(c1cccc(F)c1)N1CC2(C1)[C@@H](c1ccccc1)[C@@H](CO)N2C(=O)C1CCCCC1 the results were BL2 CD40 inh -3[25 µM].
For COc1ccc2c3c(n(C)c2c1)[C@H](CO)N(C(=O)C1CC1)CC31CCN(C(=O)C2CCOCC2)CC1 the results were BL2 CD40 inh 5.
COCCN(C(=O)CSc1nnc(C(F)(F)F)n1C)c1c(N)n(CC(C)C)c(=O)[nH]c1=O was read as BL2 CD40 inh -13.
For O=C(CC(F)(F)F)N1C[C@@H]2[C@H](c3ccccc31)[C@H](CO)N2CC1CCOCC1 the results were BL2 CD40 inh 9[25 µM].
For C=C[C@@]1(C)CC(=O)[C@]2(O)[C@@]3(C)[C@@H](O)CCC(C)(C)[C@@H]3[C@H](O)[C@H](OC(=O)CCCN3CCN(C)CC3)[C@@]2(C)O1 the results were BL2 CD40 inh -13[25 µM].
For Oc1ccc(CN2CCCc3ccccc32)c2cccnc12 the results were BL2 CD40 inh 11.
Screening O=C1C(=Cc2cccc(F)c2)Cc2ccccc21 returned BL2 CD40 inh -137.
For Cc1nc(N2[C@H](C#N)[C@H](c3ccccc3)[C@H]2CO)sc1C the results were BL2 CD40 inh -5[25 µM].
CC(C)NC(=O)N1[C@H](CO)[C@H]2c3ccccc3N(C(=O)Nc3ccccc3)C[C@H]21 was read as BL2 CD40 inh -28.
Screening O=C1C=CC(=O)C2=C1C1c3ccccc3C2c2ccccc21 returned BL2 CD40 inh 59*[25 µM].
Screening COc1ccc(NC(=O)N(C)C[C@@H]2OCc3ccccc3-c3c(n(C)c4ccccc34)C(=O)N([C@@H](C)CO)C[C@H]2C)cc1 returned BL2 CD40 inh 7.
Screening COc1ccc(OC)c2c(=S)c3ccccc3[nH]c12 returned BL2 CD40 inh active[25 µM].
Screening O=C(O)C[C@@H]1C[C@@H]2c3cc(NC(=O)Nc4ccc(C(F)(F)F)cc4)ccc3O[C@@H]2[C@H](CO)O1 returned BL2 CD40 inh 6[25 µM].
`C[C@@H]1CN([C@@H](C)CO)C(=O)Cc2cc(NS(=O)(=O)c3cn(C)cn3)ccc2O[C@H]1CN(C)CC1CCCCC1` gave BL2 CD40 inh 3.
C[C@@H]1CN([C@@H](C)CO)C(=O)Cc2cc(NS(=O)(=O)c3ccc(F)cc3)ccc2O[C@@H]1CN(C)Cc1ccc(C(F)(F)F)cc1 was read as BL2 CD40 inh 47*.
C/C=C/c1ccc([C@@H]2[C@@H](CO)N(C(=O)NCCC)[C@H]2CNC(=O)C2CCC2)cc1 was read as BL2 CD40 inh 2.
`N#Cc1cccc(-c2ccc([C@@H]3[C@@H](CO)N4CCCCN(C(=O)Nc5cccc(F)c5)C[C@H]34)cc2)c1` gave BL2 CD40 inh 17[25 µM].
For COc1ccc(C(=O)OCC(=O)Nc2ccc(OC)c(S(=O)(=O)N3CCCCC3)c2)cc1[N+](=O)[O-] the results were BL2 CD40 inh 5.
For O=C(NCCCN1CCOCC1)c1cc(-c2ccccc2)nc2ccccc12 the results were BL2 CD40 inh 1.
`O=C(CNC(=O)c1ccc(Br)cc1)N/N=C/c1ccc[nH]1` gave BL2 CD40 inh 6.
`CC(C)C#Cc1ccc([C@H]2[C@@H](CO)N(C(=O)c3ccccn3)[C@H]2C#N)cc1` gave BL2 CD40 inh 60*[25 µM].
For COc1ccc2c3c(n(C)c2c1)[C@@H](CO)N(Cc1ccccc1OC)CC31CN(C)C1 the results were BL2 CD40 inh -8[25 µM].
`C[C@H]1CN(C)C(=O)c2ccccc2O[C@H]1CN(C)S(C)(=O)=O` gave BL2 CD40 inh 11.
`C[n+]1c(-c2ccccc2)cc2c(=Cc3ccccc3)c3ccccc3n21` gave BL2 CD40 inh 93*.
COC(=O)c1ccc(CSc2nnc3c(Cl)cc(Cl)cn23)o1 was read as BL2 CD40 inh 67*.
Screening C[C@@H]1CN([C@H](C)CO)C(=O)c2c(c3ccccc3n2C)-c2ccccc2CO[C@H]1CN(C)Cc1ccncc1 returned BL2 CD40 inh 8.
CC1(C)CC(C(CC(=O)O)c2ccccc2)CCO1 (centres undefined) was read as BL2 CD40 inh -3.
`CCC(=O)N1[C@H](CO)[C@H](c2ccc(C#CC3CCCCC3)cc2)[C@@H]1CNC(C)C` gave BL2 CD40 inh 7[25 µM].
For C[C@@H]1CCCCO[C@H](CN(C)Cc2ccc(C(F)(F)F)cc2)[C@H](C)CN([C@@H](C)CO)C(=O)c2cc(NC(=O)Nc3cccc4ccccc34)ccc2O1 the results were BL2 CD40 inh 15[25 µM].
COCC(=O)N1[C@H](CO)[C@@H]2c3ccccc3N(C)C[C@@H]21 was read as BL2 CD40 inh -15[25 µM].
For CC(C)c1cccc(NC(=O)C[C@H]2CC[C@H]3[C@@H](COc4ccc(NS(=O)(=O)c5ccccc5Cl)cc4C(=O)N3C)O2)c1 the results were BL2 CD40 inh 24[25 µM].
Screening CC(C)(C)n1ncc2c(=O)n(CC(=O)c3ccccc3)cnc21 returned BL2 CD40 inh -82.
CC(C)NC(=O)Nc1ccc2c(c1)CC(=O)N(C)C[C@H](C)[C@@H](CN(C)C(=O)NC(C)C)O2 was read as BL2 CD40 inh -5.
For Fc1ccc(-c2nnc(Cc3nnc(-c4ccc(F)cc4)o3)o2)cc1 the results were BL2 CD40 inh 5.
For COc1cccc(C#Cc2ccc([C@@H]3[C@@H](CO)N(C(=O)C4CCOCC4)[C@H]3C#N)cc2)c1 the results were BL2 CD40 inh 55*.
`CCCC(C)Sc1nc2c([nH]1)c(=S)n(C)c(=O)n2C` (centres undefined) gave BL2 CD40 inh 93*.
`CN(C)CC(=O)N1[C@@H]2c3ccc(-c4ccncc4)c(=O)n3C[C@H]1[C@H](CO)[C@H]2C(=O)NC1CCC1` gave BL2 CD40 inh -4[25 µM].
